CYP2C9 inh – human CYP2C9 inhibition; P11712; CYP2C9 Supersomes, luciferin-H conversion, luminescence; inhibition, % at 5 µM; hit rate 20% among 96,000;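 active = blocking of liver enzyme CYP2C9 beyond about 50% at 5 µM, limit read from the data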
CYP2C19 act – increases human CYP2C19 enzyme activity. AID 1025. recombinant CYP2C19, luciferin-H EGE luminescence; stronger effect = higher value; 0 = fully inhibited enzyme, 1 = untreated enzyme. P33261. activation factor at 5 µM. 96,000 tested, under 10 active;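 active = activation factor of at least 2 at 5 µM in the primary screen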
Target sequence (P33261 whole entry, looked up): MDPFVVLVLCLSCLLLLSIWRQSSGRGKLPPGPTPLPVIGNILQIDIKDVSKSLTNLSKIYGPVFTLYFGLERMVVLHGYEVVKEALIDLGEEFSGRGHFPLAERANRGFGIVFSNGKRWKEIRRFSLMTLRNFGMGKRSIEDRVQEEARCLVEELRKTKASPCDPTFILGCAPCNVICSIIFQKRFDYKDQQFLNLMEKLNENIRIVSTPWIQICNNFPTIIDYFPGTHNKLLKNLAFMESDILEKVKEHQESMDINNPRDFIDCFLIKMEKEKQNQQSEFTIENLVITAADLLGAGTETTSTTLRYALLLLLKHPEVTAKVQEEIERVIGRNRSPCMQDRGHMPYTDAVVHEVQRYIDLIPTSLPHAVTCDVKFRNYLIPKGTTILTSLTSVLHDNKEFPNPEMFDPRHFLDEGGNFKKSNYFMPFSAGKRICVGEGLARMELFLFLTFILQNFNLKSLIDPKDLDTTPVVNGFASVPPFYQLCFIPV
CYP2C9 activ – CYP2C9 (human) activation | P11712 | activation factor at 5 µM | AID 1024 | recombinant CYP2C9, luciferin-H conversion, luminescence; stronger effect = higher value; factor 1 = untreated enzyme, 0 = blocked | hit rate 1.4% among 96,000;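 active = activation factor of 2 or more for CYP2C9 at a 5 µM dose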
CYP2C19 inhib – inhibitors of human CYP2C19; P33261; CYP2C19 Supersomes, luciferin-H EGE luminescence, 30 min; inhibition, % at 5 µM; hit rate 21% among 96,000; AID 778;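 active = CYP2C19 inhibition above a set limit at 5 µM in the primary screen, cut at about 50% in these data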
PostGolgi yeast – growth inhibition of a yeast mutant, post-Golgi transport screen; post-Golgi transport phenotypic cell assay; inhibition, % at 10 µM; hit rate 0.9% among 98,000;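 note: yeast cells grown in 1536-well plates; yeast grown about 18 h at 30C before absorbance read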
PostGolgi ctrl – inhibits growth of the yeast control strain; AID 738; efflux-deficient yeast background strain, growth absorbance A615, 16 h; inhibition, % at 10 µM; hit rate 5% among 98,000
Large screens that a line does not name were inactive. The list is not random: actives were taken first. Their share in the collection is about 32%. Cut-off read from the data, not from the text of the source, unless noted: active = inhibition above about 30%; inactive = the rest.

O=C(COC(=O)c1ccco1)NCc1ccco1	none
C=CCOc1c(CNc2ccc(C(=O)O)cc2)cccc1OCC	none
COc1cc(NC(=O)Cn2nnc(-c3ccccc3N)n2)cc(OC)c1	CYP2C9 inh 54.1
CN(C)CCCOC(=O)CCc1ccccc1	none
O=C1c2ccccc2C(=O)N1CCc1nc(-c2cccnc2)no1	CYP2C19 inhib 51
Cc1ccc(-c2nnn(CC(=O)N3CCN(c4nc5ccccc5s4)CC3)n2)cc1	none
CCN(CC)CCn1c(O)c(N=O)c2ccccc21	none
Cc1ccc(N2CC(C(=O)Nc3cccnc3)CC2=O)cc1 (stereo unspecified)	none
COc1cccc(C2N(c3cccc(Cl)c3)C(=O)C3CCCN32)c1 (stereo unspecified)	CYP2C9 inh 88, CYP2C19 inhib 70
O=C(NCCCNc1ccc(C(F)(F)F)cc1[N+](=O)[O-])c1ccc(Cl)cc1	none
Cc1cc(C)n(-c2nnc(C)n2/N=C/c2ccccc2OCc2ccccc2Cl)n1	CYP2C9 inh 52, CYP2C19 inhib 56
O=C(Nc1nc(-c2ccccc2)cs1)NC1CCCCC1	PostGolgi ctrl 50
N#C/C(=C\c1cn(CCOc2ccccc2)c2ccccc12)C(=O)NCC1CCCO1 (stereo unspecified)	CYP2C9 inh 92, CYP2C19 inhib 58
Cc1nc(CCN2C(=O)c3ccccc3C2=O)cs1	CYP2C19 inhib 70
COc1cccc(NC(=O)[C@@H]2CCCN2C(=O)C2CCN(S(=O)(=O)c3ccc(C)cc3)CC2)c1	none
O=C(OCC(=O)N1CCCc2ccccc21)C1CCN(S(=O)(=O)c2cccs2)CC1	none
CO/N=C(/CNC(=O)c1ccccc1Cl)c1ccc(Cl)cc1	CYP2C19 inhib 91
COc1cc(C2NC(=O)NC(C)=C2C(=O)OC(C)(C)C)ccc1OCC(=O)O (stereo unspecified)	none
CC(NC(=O)NC12CC3CC(CC(C3)C1)C2)C1CCCO1 (stereo unspecified)	none (no result: CYP2C9 inh, CYP2C19 act, CYP2C9 activ, CYP2C19 inhib)
CSc1n[nH]c(-c2sccc2OCc2ccc(C)cc2)n1	CYP2C9 inh 58, CYP2C19 inhib 83
[O-][n+]1c2c(c3c4non(O)c4ccc31)CCCC2	PostGolgi yeast 31, PostGolgi ctrl 82
CCOC(=O)c1ccccc1NC(=O)c1ccc(NS(C)(=O)=O)cc1	none
COc1ccc(-c2ccc(-c3noc(C)n3)c(OC)n2)cc1	none
CC(C)/C=C1\CCCCC1N(C)C(=O)NC(C)C (stereo unspecified)	CYP2C19 inhib 58.5
Cc1nnc(-c2cnn(-c3ccccc3)c2N)n1Cc1ccc(F)cc1	none
CCC1Oc2ccccc2N(CC(=O)Nc2ccccc2OC)C1=O (stereo unspecified)	CYP2C9 inh 63.0, CYP2C19 inhib 77.5
NC(Cc1ccc2nonc2c1)C(=O)O (stereo unspecified)	none
CC(NC(=O)Nn1cnnc1)(C(F)(F)F)C(F)(F)F	none
CCOc1ccccc1N(CC(=O)Nc1ccc2c(c1)OCCO2)S(C)(=O)=O	CYP2C9 inh 77, PostGolgi ctrl 34
C=CCc1ccccc1OCC(O)CN1CCN(C(=O)OCC)CC1 (stereo unspecified)	none
CCCCCC(=O)Nc1ccc(N2CCN(C(=O)c3ccccc3)CC2)cc1	CYP2C9 inh 54
CCCCc1c(C)c(C#N)c2[nH]c3ccccc3n2c1=O	PostGolgi ctrl 36
O=Nc1c(O)n(Cc2cccc(Cl)c2)c2ccccc12	CYP2C9 inh 74, CYP2C19 inhib 56
Cc1nn(Cc2ccccc2)c2c1C(c1cccc(Cl)c1)C(C#N)=C(N)O2 (stereo unspecified)	CYP2C9 inh 90.8, CYP2C19 inhib 85.1
CC1CCCN(S(=O)(=O)c2ccc(S(=O)(=O)NC(C)c3cccs3)cc2)C1 (stereo unspecified)	CYP2C9 inh 74, CYP2C19 inhib 100
c1ccc2nc(-c3ccncc3)ccc2c1	CYP2C19 inhib 67.8
C=CCC(C(=O)OC)(C(=O)OC)c1ccc([N+](=O)[O-])cn1	none
CC1CC(=O)N(Cc2ccccc2)c2ccccc2N1C=O (stereo unspecified)	none
Cc1cc(Nc2ccc(C)c(Br)c2)n2nc(C)nc2n1	none (no result: CYP2C9 inh, CYP2C19 act, CYP2C9 activ, CYP2C19 inhib)
Cc1cc2c(cc(C(=O)NCCCN3CCOCC3)n2Cc2ccc(Cl)cc2)o1	none
COc1ccc(C(=O)N2CCOCC2)cc1Br	CYP2C9 activ 2.3
Cn1cnnc1SCC(=O)c1ccc2c(c1)OCO2	none
Cc1cc(C)cc(C(=O)/C=C2\NC(=O)CS2)c1	none
O=C(OCc1ccccc1F)c1ccc2c(c1)-c1ccccc1C2=O	none
O=C(Nc1ccncc1)c1cccc(F)c1	CYP2C19 inhib 56, PostGolgi ctrl 32
CCN(CC)Cc1cc(CC(C(N)=O)C(N)=O)ccc1OC	none
CCOC(=O)c1coc(CNC(=O)c2c(C)oc3c2CCCC3)c1	PostGolgi ctrl 31.9
O=C(NCc1ccccn1)C1CC(c2ccc(F)cc2)=NO1 (stereo unspecified)	none
O=C(CSc1nc2ccsc2c(=O)n1Cc1ccccc1)NCc1ccco1	none
CCOC(=O)C1CCCN(CCCc2ccccc2)C1 (stereo unspecified)	CYP2C19 inhib 80
CCCCc1nc(N2CCOCC2)c(C#N)c2c1COC(C)(C)C2	CYP2C9 inh 73.2, CYP2C19 inhib 86.8
CN(C)CCCN1C(=O)C(=O)/C(=C(/O)c2ccc3c(c2)OCCO3)C1c1ccco1 (stereo unspecified)	none (no result: PostGolgi yeast, PostGolgi ctrl)
COC(=O)c1ccc2c(=O)n(CCCCCC(=O)N3CCN(c4ccccc4)CC3)c(=O)[nH]c2c1	CYP2C9 inh 56, CYP2C19 inhib 53
COC(=O)CC1SC(=O)NC1=Nc1ccc(C)cc1 (stereo unspecified)	CYP2C19 inhib 75
Oc1ccc(CNCC2COc3ccccc3O2)cc1 (stereo unspecified)	CYP2C19 inhib 56
COC(=O)CSC1=C(C#N)C(c2ccc(Cl)cc2)C(C(=O)OC)C(=O)N1 (stereo unspecified)	CYP2C19 inhib 61
COc1ccc(C)cc1NC(=O)COC(=O)C1CC1	none
FC(F)(F)c1nnc2sc(-c3cccs3)nn12	none
CCC(C)(C)n1nnnc1C(c1ccncc1)N1CCC(Cc2ccccc2)CC1 (stereo unspecified)	CYP2C9 inh 91, CYP2C19 inhib 90
O=C(CSc1nnc(-c2ccccc2Br)o1)Nc1cccc2ccccc12	none

Screening data: PubChem, several laboratories
